Rows were chosen to be rich in hits. Some 5.9% of all compounds tested hit in one or more screens of this group.
FXN GAA850 act: activators of GAA850 frataxin (FXN) promoter | 360,000 compounds, 0.56% hits | activation, % at 6 µM | HEK293 lucGAA850 FXN promoter luciferase reporter, 24 h; percent of 10 µM SAHA response;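 active means activation above the average of all compounds screened plus 3 SD, cutoff fixed separately per campaign, cut at about 7.5% in these data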;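 further: 0% = DMSO wells and 100% = 10 µM SAHA wells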
HSF-1 act: increases HSF-1 driven luciferase reporter signal; NIH3T3-HGL HSF-1 luciferase reporter, MG132, 8 h; 100% = twice DMSO control signal; activation, % at 9 µM; 300,000 compounds, 1.7% hits; AID 504408;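 active means mean replicate activation of at least 50% with a set share of replicates each reaching 50%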;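 further: 0% = median of the neutral control wells and 100% = twice that signal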
HSF1 inh: HSF1 inhibition; NIH3T3-HGL HSE-luciferase, MG132-induced, luminescence 8 h; stronger effect = lower value; activity change, negative = inhibition, % at 7.5 µM (by protocol); 300,000 compounds, 0.77% hits;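 active means more than half of replicate wells show activity change below -50%, luminescence cut by over half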;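 further: luciferase reports HSF-1 transcriptional activity via heat shock element; 0% = median of DMSO wells and -100% = zero luminescence signal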
HSP90 refold inh: HSP90 refolding inhibition in rabbit reticulocyte lysate. inhibition, % at 5.6 µM. 290,000 compounds, 0.91% hits. AID 1789. luciferase refolding luminescence, 3 h;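 active means inhibition above the screen-wide mean plus 3 SD, computed separately per campaign, cut at about 16% in these data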;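 further: 0% = DMSO wells and 100% = 60 µM geldanamycin wells; inhibitors lower the luminescence because luciferase stays unfolded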
NR0B1 inh: inhibitors of human orphan nuclear receptor DAX1 (NR0B1). inhibition, % at 6.75 µM. P51843. HEK293 Gal4-DAX1 luciferase reporter, luminescence. 340,000 compounds, 0.99% hits;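 active means inhibition above the mean over all tested compounds plus 3 SD, cut at about 4.2% in these data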;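 further: 0% = DAX1-transfected cells with DMSO and 100% = empty-vector control cells with DMSO; inhibition shows as a rise in luminescence from relieved DAX1 repression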
AHR act: activates the human aryl hydrocarbon receptor; AHR-responsive luciferase reporter cells, luminescence; activation, % at 5 µM; 320,000 compounds, 2.5% hits; AID 2796; in the data active means activation above about 47%;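 further: 0% = vehicle wells and 100% = reference agonist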
HSP90 confirm: confirmation of HSP90 inhibitors | shares compounds with HSP90 refold inh | inhibition, % at 5.9 µM | rabbit reticulocyte lysate, luciferase refolding luminescence, 3 h | AID 1846 | 2,300 compounds, 64% hits; in the data active means inhibition above about 18%;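 further: 0% = vehicle wells and 100% = reference inhibitor wells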
luciferase ctr: firefly luciferase inhibition, HSP90 counter-screen; shares compounds with HSP90 refold inh; purified native firefly luciferase, luminescence; inhibition, % at 5.9 µM; 2,300 compounds, 48% hits; AID 1847;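 active means inhibition above the mean inhibition of all tested sample wells plus 3 SD, cut at about 10% in these data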;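 further: 0% = DMSO with luciferase and 100% = wells lacking luciferase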
Numbers without * were called inactive; nt = not tested or not shown.

SMILES	FXN GAA850 act	HSF-1 act	HSF1 inh	HSP90 refold inh	NR0B1 inh	AHR act	HSP90 confirm	luciferase ctr
CCc1nc2ccc(C(=O)NCCOc3ccc(OC)cc3)cn2c1N(C)C(=O)C1CCCCC1	-1	nt	nt	nt	nt	nt	nt	nt
COc1ccc(OC)c(Nc2nc(-c3sc(NC(=O)c4ccccc4)nc3C)cs2)c1	nt	15	13	27*	nt	55*	19*	-5
Nc1nnc(Cc2ccc(Cl)c(Cl)c2)s1	5	1	-9	-2	-1	0	nt	nt
COc1ccc(C(=O)c2coc3ccc(O)c(CN4CCCCC4)c23)cc1	-1	-1	1	47*	-1	0	-1	-10
CSc1ccccc1NC(=O)CN(C)C(=O)c1c(C)nn(Cc2ccccc2)c1C	1	nt	nt	nt	0	0	nt	nt
N#CC1=C(N)Oc2n[nH]c(-c3cccs3)c2C1c1cccs1 (stereo unspecified)	-1	8	2	34*	2	14	-9	-8
Nc1n[nH]c(N)c1N=Nc1cccc(F)c1	0	8	1	0	1	12	nt	nt
O=C(Nc1ncccc1O)c1ccc(OCC2CCCO2)cc1 (stereo unspecified)	2	11	2	24*	2	0	44*	20*
Cc1cccc(NC(=O)CSc2cccc3cccnc23)c1	3	17	-4	3	-2	6	nt	nt
Nc1ccc(Br)c2cccnc12	-1	30	23	17*	-1	33	1	-10
CCc1nnc(NC(=O)CSc2nnc(C(C)NC(=O)c3ccccc3)n2C)s1 (stereo unspecified)	0	-17	-7	-2	0	1	nt	nt
CCC(=O)Nc1ccc2oc(-c3cccc(C)c3)nc2c1	1	nt	nt	24*	-3	-4	40*	35*
O=C(NNc1nc(-c2ccc(Br)cc2)cs1)c1ccco1	5	12	1	-3	2	35	nt	nt
S=c1nccc(-c2ccc3c(c2)CCO3)[nH]1	4	-21	1	0	0	13	nt	nt
O=C(CN1CCCC1)Nc1ccc(Br)cc1	2	11	-4	-1	0	-1	nt	nt
COc1ccc(-c2cc3ccc(OC)cc3cn2)cc1	-3	nt	nt	nt	1	44	nt	nt
Cc1ccc(/C=C2/C(=O)c3ccc(C(=O)O)cc3C2=O)o1	1	2	-1	22*	3	nt	46*	-32
O=C(NC(=O)c1ccccc1O)c1ccc2c(c1)CCO2	3	20	17	19*	-2	9	24*	-2
Cc1ccc(-c2csc(Nc3ccccn3)n2)cc1	-1	33	11	19*	-3	43	26*	17*
Cc1cnc(NC(=O)c2ccc(OCC3CCCO3)cc2)s1 (stereo unspecified)	-1	23	-4	47*	-3	12	60*	51*
O=C(O)c1cc(N/N=C/C=C/c2ccccc2)ccc1Cl	4	10	5	27*	1	13	37*	-8
C[C@@H]1CN([C@H](C)CO)S(=O)(=O)c2ccc(C3=CCCCC3)cc2O[C@H]1CN(C)C(=O)Cc1cccnc1	-3	nt	nt	nt	0	nt	nt	nt
COc1ccc(CCNc2nc(-c3sc(N)nc3C)cs2)cc1OC	1	-7	-5	29*	-1	14	5	-5
O=C1CN(C(=O)CNCc2ccc(Cl)cc2)c2ccccc2N1	-1	4	9	25*	-1	1	-13	-11
CC(C)OC(=O)N(C)C[C@H]1OCc2cnnn2CCCC(=O)N([C@H](C)CO)C[C@@H]1C	1	nt	nt	nt	0	nt	nt	nt
SMILES	FXN GAA850 act	HSF-1 act	HSF1 inh	HSP90 refold inh	NR0B1 inh	AHR act	HSP90 confirm	luciferase ctr
CN(C)c1ccc(C2Nc3cccc4cccc(c34)N2)cc1	0	-24	-23	42*	-1	23	37*	-3
O=c1oc2cc(OCc3ccc([N+](=O)[O-])cc3)ccc2c2c1CCCC2	0	-3	10	2	0	-1	nt	nt
COc1ccc(S(=O)(=O)N(C)C)cc1NC(=O)CSc1nnc(-c2cccnc2)o1	0	-13	3	2	1	2	nt	nt
CC(=O)N(/N=C1\Sc2ccccc2C1=O)c1ccc(C)cc1C	-13	-89	-86*	41*	1	38	79*	58*
COc1ccc(C(=O)Nc2ccccc2C(=O)N/N=C/c2ccncc2)cc1OC	5	24	8	29*	-6	5	61*	19*
C/C(=N/NC(=O)c1ccccn1)c1ccc(O)cc1	4	31	10	20*	4.6*	4	6	-14
O=C(O)c1ccc(/C=C/C(=O)c2ccc3c(c2)OCCCO3)cc1	6	4	-12	51*	-2	2	65*	-4
COc1ccc(N2CCN(C(CNC(=O)COc3ccccc3)c3ccco3)CC2)cc1 (stereo unspecified)	1	2	0	nt	1	-2	nt	nt
CCOC(=O)N1CCN(C(=O)CN2C(=O)NC(C)(c3ccc4ccccc4c3)C2=O)CC1 (stereo unspecified)	0	nt	nt	nt	-1	0	nt	nt
CCOC(=O)c1cc2nc(-c3ccccc3)cc(C)n2n1	-2	1	2	1	0	1	nt	nt
Cc1ccc(-c2nc(-c3ccccc3)no2)c(Cl)c1	-8	-77	-72*	54*	-1	-10	90*	86*
COc1ccc(N(C)C(=O)Nc2ccc3nsnc3c2)cc1	0	47	6	21*	-1	nt	0	-12
C[C@H](CO)N1C[C@H](C)[C@@H](CN(C)C(=O)c2cnccn2)Oc2cc(C#CCC3CCCC3)ccc2S1(=O)=O	-2	nt	nt	nt	0	nt	nt	nt
CCCCCCC(NC(=O)c1ccc(C)cc1)C(=O)O (stereo unspecified)	1	nt	nt	nt	-2	nt	nt	nt
COC(=O)c1nn(-c2ccc3c(c2)CCN3C(C)=O)cc1O	-5	-61	-58*	85*	-5	1	88*	74*
O=C1CCCC(O)=C1C1C2=C(CCCC2=O)Oc2ccccc21 (stereo unspecified)	-1	15	0	0	0	4	nt	nt
COc1ccc(Nc2nc(-c3sc(N)nc3C)cs2)cc1	2	23	4	30*	1	46	-4	-21
Nc1ccc(-c2nc3ccc(C(=O)O)cc3s2)cc1	-8	-50	-41	100*	-5	-4	101*	92*
C/C(CCc1ccco1)=N/NC(=O)CCC(=O)Nc1ccc(Br)cc1	3	5	-5	0	-1	14	nt	nt
COc1cc(N2Cc3ccccc3C2)ccc1C=O	-2	-33	-32	54*	-1	12	40*	-7

Assay outcomes as filed in PubChem.
